# Reference: the supplement of paper PMC5662767
# Tested on: Drosophila S2 cl14 SmoIP sensor cells
# Experiment: normalized SmoIP GFP fluorescence (untreated unstimulated = 0%, untreated Hh-stimulated = 100%); higher = more Smo activation sensor fluorescence
# Conditions: stimulation: Hh conditioned medium (+Hh); compound concentration: 2 uM; 24 h
# 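Note: flow cytometry read-out as median GFP intensity of gated cells, compounds added 30 min before Hh-conditioned or mock medium, mock-treated cells serving as unstimulated baseline.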
row,SMILES,normalized SmoIP GFP fluorescence [%]
1,CC(=O)/N=c1/sc(S(N)(=O)=O)nn1C [methazolamide],111
2,c1ccc(-c2nn3c(c2-c2ccnc4cc(OCCN5CCOCC5)ccc24)CCC3)nc1,137
3,COc1cc2ncnc(Nc3cccc(Cl)c3)c2cc1OC [ag-1478-tyrphostin-ag-1478],157
4,O=C(NCCCNc1nc(Nc2cccc(NC(=O)N3CCCC3)c2)ncc1I)c1cccs1,257
5,CCc1cncnc1N1CCN(Cc2nc3ccc(C(F)(F)F)cc3[nH]2)CC1,121
6,CC(C)(CO)c1cc2cc(NC(=O)C3(c4ccc5c(c4)OC(F)(F)O5)CC3)c(F)cc2n1C[C@@H](O)CO,104
7,COc1ccc(-c2cc3c(C)nc(N)nc3n([C@H]3CC[C@H](OCCO)CC3)c2=O)cn1,87.2
8,Cc1ccc(S(=O)(=O)NC(=O)NN2CC3CCCC3C2)cc1 (stereo not drawn) [gliclazide-diamicron],111
9,C[C@H](NC(=O)[C@@H](O)c1cc(F)cc(F)c1)C(=O)N[C@@H]1C(=O)N(C)c2ccccc2-c2ccccc21,145
10,COc1ccc(C(=O)Nc2sc3c(c2C(N)=O)CCCC3)cc1OC,128
11,O=c1cc(-c2ccc(O)cc2)oc2cc(O)cc(O)c12 [Apigenin],140
12,C[N+]1(C)[C@@H]2C[C@@H](OC(=O)C(O)(c3cccs3)c3cccs3)C[C@H]1[C@@H]1O[C@@H]12 [Tiotropium-Bromide-hydrate],114
13,C[C@@H]1CN(CC(=O)Nc2ccc3c(c2)Cc2cccc(-c4cc(=O)cc(N5CCOCC5)o4)c2S3)C[C@H](C)O1,147
14,COc1cc(Nc2c(C#N)cnc3cc(OCCCN4CCN(C)CC4)c(OC)cc23)c(Cl)cc1Cl [Bosutinib],143
15,COc1ccnc2[nH]cc(C(=O)C(=O)N3CCN(C(=O)c4ccccc4)C[C@H]3C)c12,142
16,CC(=O)Nc1nc(C)c(-c2ccc(Cl)c(S(=O)(=O)NCCO)c2)s1,130
17,CC(C)(Cc1ccc2ccccc2c1)NC[C@@H](O)COc1cccc(Cl)c1C#N,157
18,CN1[C@@H]2CC[C@H]1C[C@@H](OC(c1ccccc1)c1ccccc1)C2 [benztropine-mesylate],113
19,CCCCCCCCOc1ccccc1C(=O)Nc1ccc(C(=O)OCC[N+](C)(CC)CC)cc1 [otilonium-bromide],109

row,SMILES,normalized SmoIP GFP fluorescence [%]
1,Cn1cc(-c2ccc3nnc(Sc4ccc5ncccc5c4)n3n2)cn1,96.1
2,Cc1c(C(=O)Nc2ccc(N3C[C@@H](C)O[C@@H](C)C3)nc2)cccc1-c1ccc(OC(F)(F)F)cc1,114
3,Nc1nccc2c1ncn2[C@@H]1C=C(CO)[C@@H](O)[C@H]1O [3-deazaneplanocin-a-dznep],142
4,CCCS(=O)(=O)Nc1ccc(F)c(C(=O)c2c[nH]c3ncc(-c4ccc(Cl)cc4)cc23)c1F,91.2
5,N#CCNC(=O)c1ccc(-c2ccnc(Nc3ccc(N4CCOCC4)cc3)n2)cc1,208
6,CC(C)(C)c1cc(C(C)(C)C)c(NC(=O)c2c[nH]c3ccccc3c2=O)cc1O,-31.6
7,NC(=O)c1ncn([C@@H]2O[C@H](CO)[C@@H](O)[C@H]2O)c1N [Acadesine],127
8,CN1CCC(NC(=O)c2cc(-c3c(O)cc(O)cc3Oc3ccc([N+](=O)[O-])cc3)on2)CC1,129
9,COc1ccc(-c2ccc3ncc4c(c3c2)n(-c2ccc(N3CCNCC3)c(C(F)(F)F)c2)c(=O)n4C)cn1,66.3
10,COc1ccc(CNC(=O)Nc2ncc([N+](=O)[O-])s2)cc1,111
11,C[S+]([O-])c1ccc(-c2nc(-c3ccc(F)cc3)c(-c3ccncc3)[nH]2)cc1 (stereo not drawn),119
12,C=C(C)[C@@H]1CC[C@]2(C(=O)O)CC[C@]3(C)[C@H](CC[C@@H]4[C@@]5(C)CC[C@H](O)C(C)(C)[C@@H]5CC[C@]43C)[C@@H]12 [betulinic-acid],97
13,Nc1ccc(-c2ccc3ncc4ccc(=O)n(-c5cccc(C(F)(F)F)c5)c4c3c2)cn1 [torin-2],59.5
14,NC(=O)c1cnc(N[C@@H]2CCCC[C@@H]2N)nc1Nc1cccc(-n2nccn2)c1,166
15,Cc1cc(Nc2ccc(NC(=O)c3ccc(Nc4ccnc5ccccc45)cc3)cc2)nc(N)n1,108
16,CCOc1cc2ncc(C#N)c(Nc3ccc(OCc4ccccn4)c(Cl)c3)c2cc1NC(=O)/C=C/CN(C)C [Neratinib(HKI-272)],105
17,CC(C)CN(C[C@@H](O)[C@H](Cc1ccccc1)NC(=O)O[C@H]1CO[C@H]2OCC[C@H]21)S(=O)(=O)c1ccc(N)cc1 [Darunavir-Ethanolate(Prezista)],101
18,CC(=O)OCC[N+](C)(C)C [Acetylcholine-chloride],104
19,CO[C@H]1C[C@@H]2CC[C@@H](C)[C@@](O)(O2)C(=O)C(=O)N2CCCC[C@H]2C(=O)O[C@H]([C@H](C)C[C@@H]2CC[C@@H](O)[C@H](OC)C2)CC(=O)[C@H](C)/C=C(\C)[C@@H](O)[C@@H](OC)C(=O)[C@H](C)C[C@H](C)/C=C/C=C/C=C/1C [Rapamycin],26.9
